For assay [1], the target named is Cytochrome P450 2D6 (Homo sapiens) (UniProt P10635). Put plainly: Cytochrome P450 Family 2 Subfamily D Member 6 (CYP2D6) small molecule antagonists: luciferase reporter qHTS assay (AID 1671196). Note: nearly all actives have a fitted effect of over 50% in size. As to conditions: P450-Glo CYP2D6 enzyme assay, luciferin luminescence, 1 h; series mostly up to 115 µM. A digest of the protocol: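 Luminogenic proluciferin substrate, CYP2D6 enzyme; 10 min RT preincubation with compound, NADPH regeneration system added, 1 h RT. Stop/detection reagent, 20 min RT, luminescence read (RLU). Signal proportional to CYP activity.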

Assay [2] has as its target Cytochrome P450 2C19 (Homo sapiens) (UniProt P33261). Put plainly: Cytochrome P450 Family 2 Subfamily C Member 19 (CYP2C19) small molecule antagonists: luciferase reporter qHTS assay (AID 1671197). Note: nearly all actives have a fitted effect of over 65% in size. As to conditions: P450-Glo CYP2C19 enzyme, luciferin luminescence, 1 h; series mostly up to 52.9 µM. The gist of the method:
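Compounds were tested on CYP2C19 activity via proluciferin conversion to luciferin. The 37C, 1 h reaction followed NADPH addition; detection reagent stopped it.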

Assay [3] has as its target Cytochrome P450 1A2 (Homo sapiens) (UniProt P05177). Put plainly: Cytochrome P450 Family 1 Subfamily A Member 2 (CYP1A2) small molecule antagonists: luciferase reporter qHTS assay (AID 1671199). Note: nearly all actives have a fitted effect of over 50% in size. As to conditions: P450-Glo CYP1A2 enzyme, luciferin luminescence, 1 h; series mostly up to 53 µM. The gist of the method:
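Luminescence readout (relative luminescence units) after luciferin detection reagent, 20 min RT. Preceded by 1 h room-temperature CYP1A2 reaction with NADPH regeneration solution following 10 min compound preincubation with enzyme and proluciferin substrate. Furafylline positive control.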

For assay [4], the target named is Cytochrome P450 3A4 (Homo sapiens) (UniProt P08684). Put plainly: Cytochrome P450 Family 3 Subfamily A Member 4 (CYP3A4) small molecule antagonists: luciferase reporter qHTS assay (AID 1671201). Note: nearly all actives have a fitted effect of over 50% in size. As to conditions: P450-Glo CYP3A4 enzyme, luciferin luminescence, 1 h; series mostly up to 115 µM. A digest of the protocol:
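Proluciferin-to-luciferin conversion by CYP3A4, NADPH-regenerated, 1 h RT; luminescence read as RLU. Ketoconazole as control.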

The target in assay [5] is Cytochrome P450 2C9 (Homo sapiens) (UniProt P11712). Put plainly: Cytochrome P450 Family 2 Subfamily C Member 9 (CYP2C9) small molecule antagonists: luciferase reporter qHTS assay (AID 1671198). Note: nearly all actives have a fitted effect of over 50% in size. As to conditions: P450-Glo CYP2C9 enzyme assay, luciferin luminescence; series mostly up to 115 µM. The gist of the method:
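CYP2C9 activity was measured with a P450-Glo proluciferin substrate. Enzyme–substrate mix was held with compound for 10 min at room temperature, then NADPH regeneration solution was added for 1 h at 37C. Luciferin product was read as luminescence.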

The target in assay [6] is Voltage-gated inwardly rectifying potassium channel KCNH2 (Homo sapiens) (UniProt Q12809). Put plainly: Human Ether-a-go-go-Related Gene (hERG) channel small molecule antagonists: fluorescence cell-based qHTS assay (AID 1671200). Note: nearly all actives have a fitted effect of over 50% in size. As to conditions: hERG-U2OS cells, FluxOR thallium flux fluorescence; series mostly up to 76.8 µM. A digest of the protocol:
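Kinetic two-minute fluorescence traces, sampled at 1 s, were collected following thallium stimulus of U2OS cells (1000 per well) that had been cultured overnight at 37 C and loaded with FluxOR II.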

Inconclusive results are not listed. Active and inactive are the calls of the source. Calls come from the whole dose curve; as a rule, active = well fitted curve in the direction sought with a large enough effect in the repeat runs; inconclusive = weak or mixed curves; inactive = no such curve, though single readings can be large; an effect the other way counts as inactive or inconclusive.
Potency is the fitted concentration of half-maximal effect.

Cytochrome P450 2C19 (Homo sapiens), sequence (P33261 whole entry, looked up): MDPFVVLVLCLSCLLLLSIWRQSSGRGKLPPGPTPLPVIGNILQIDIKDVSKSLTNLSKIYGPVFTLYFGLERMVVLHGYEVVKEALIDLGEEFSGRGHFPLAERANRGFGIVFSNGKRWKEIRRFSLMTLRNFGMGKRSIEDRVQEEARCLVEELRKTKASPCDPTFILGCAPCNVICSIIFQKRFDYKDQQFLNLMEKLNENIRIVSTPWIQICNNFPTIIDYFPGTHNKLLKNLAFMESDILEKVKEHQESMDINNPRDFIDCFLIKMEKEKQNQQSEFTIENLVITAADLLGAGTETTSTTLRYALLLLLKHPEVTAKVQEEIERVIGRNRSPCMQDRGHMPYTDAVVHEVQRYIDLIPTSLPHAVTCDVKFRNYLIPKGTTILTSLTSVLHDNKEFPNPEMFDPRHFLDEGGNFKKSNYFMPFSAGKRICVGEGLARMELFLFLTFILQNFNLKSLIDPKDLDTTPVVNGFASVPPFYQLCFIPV
Cytochrome P450 1A2 (Homo sapiens), sequence (P05177 whole entry, looked up): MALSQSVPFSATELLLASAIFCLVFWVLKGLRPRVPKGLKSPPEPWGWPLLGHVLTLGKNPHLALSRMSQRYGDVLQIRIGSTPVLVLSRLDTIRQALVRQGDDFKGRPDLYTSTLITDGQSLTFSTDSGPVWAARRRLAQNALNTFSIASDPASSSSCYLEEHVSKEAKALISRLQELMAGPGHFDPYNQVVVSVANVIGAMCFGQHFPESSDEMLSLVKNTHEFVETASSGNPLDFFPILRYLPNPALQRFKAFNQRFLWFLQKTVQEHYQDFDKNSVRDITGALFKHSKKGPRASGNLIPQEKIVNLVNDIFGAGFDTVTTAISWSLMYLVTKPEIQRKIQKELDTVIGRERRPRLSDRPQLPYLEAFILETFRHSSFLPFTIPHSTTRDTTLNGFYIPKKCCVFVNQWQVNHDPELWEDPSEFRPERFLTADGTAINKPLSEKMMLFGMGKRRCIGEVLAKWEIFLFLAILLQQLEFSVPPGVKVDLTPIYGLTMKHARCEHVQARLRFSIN
Cytochrome P450 2D6 (Homo sapiens), sequence (P10635 whole entry, looked up): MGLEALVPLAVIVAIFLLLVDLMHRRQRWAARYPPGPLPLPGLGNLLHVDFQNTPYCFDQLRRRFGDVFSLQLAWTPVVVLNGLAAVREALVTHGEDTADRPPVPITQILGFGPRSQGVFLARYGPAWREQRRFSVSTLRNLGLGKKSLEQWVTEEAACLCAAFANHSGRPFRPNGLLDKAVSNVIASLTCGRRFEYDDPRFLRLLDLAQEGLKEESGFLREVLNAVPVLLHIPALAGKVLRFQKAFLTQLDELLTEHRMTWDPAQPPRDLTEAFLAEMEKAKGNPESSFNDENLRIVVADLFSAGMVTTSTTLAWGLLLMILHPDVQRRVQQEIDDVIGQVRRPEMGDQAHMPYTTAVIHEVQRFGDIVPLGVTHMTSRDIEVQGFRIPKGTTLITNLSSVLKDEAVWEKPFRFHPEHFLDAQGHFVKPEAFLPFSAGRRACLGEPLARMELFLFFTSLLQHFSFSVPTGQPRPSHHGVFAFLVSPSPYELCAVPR
Voltage-gated inwardly rectifying potassium channel KCNH2 (Homo sapiens), sequence (Q12809 whole entry, looked up): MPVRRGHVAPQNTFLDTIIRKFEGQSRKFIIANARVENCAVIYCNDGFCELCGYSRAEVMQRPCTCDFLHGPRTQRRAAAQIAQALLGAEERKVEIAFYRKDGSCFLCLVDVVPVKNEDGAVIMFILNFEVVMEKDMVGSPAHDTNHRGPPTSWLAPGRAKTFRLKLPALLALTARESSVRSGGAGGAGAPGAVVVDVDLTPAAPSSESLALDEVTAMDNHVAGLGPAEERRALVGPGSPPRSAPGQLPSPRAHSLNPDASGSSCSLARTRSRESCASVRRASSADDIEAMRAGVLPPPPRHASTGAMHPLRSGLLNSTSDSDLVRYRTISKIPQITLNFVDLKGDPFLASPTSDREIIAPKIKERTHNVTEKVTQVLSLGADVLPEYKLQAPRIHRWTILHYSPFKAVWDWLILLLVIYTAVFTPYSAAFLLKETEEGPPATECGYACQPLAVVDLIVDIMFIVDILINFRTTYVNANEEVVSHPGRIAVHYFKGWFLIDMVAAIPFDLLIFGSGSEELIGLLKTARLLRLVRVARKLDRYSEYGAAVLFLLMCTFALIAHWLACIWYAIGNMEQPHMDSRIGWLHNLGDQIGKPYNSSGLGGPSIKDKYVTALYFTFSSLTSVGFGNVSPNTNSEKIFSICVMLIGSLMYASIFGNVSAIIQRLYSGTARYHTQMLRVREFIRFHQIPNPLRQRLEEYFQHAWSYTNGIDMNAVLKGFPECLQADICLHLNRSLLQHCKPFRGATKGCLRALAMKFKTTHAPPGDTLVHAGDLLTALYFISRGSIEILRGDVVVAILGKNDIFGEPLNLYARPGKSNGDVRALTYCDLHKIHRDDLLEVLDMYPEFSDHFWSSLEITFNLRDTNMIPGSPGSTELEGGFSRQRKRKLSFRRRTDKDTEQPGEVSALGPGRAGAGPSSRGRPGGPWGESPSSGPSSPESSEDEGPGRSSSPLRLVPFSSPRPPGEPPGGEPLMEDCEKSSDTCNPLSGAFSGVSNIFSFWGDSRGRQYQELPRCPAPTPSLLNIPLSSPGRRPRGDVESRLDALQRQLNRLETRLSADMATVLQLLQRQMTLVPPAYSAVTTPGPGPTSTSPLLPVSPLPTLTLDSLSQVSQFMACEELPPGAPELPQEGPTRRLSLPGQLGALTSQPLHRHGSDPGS
Cytochrome P450 3A4 (Homo sapiens), sequence (P08684 whole entry, looked up): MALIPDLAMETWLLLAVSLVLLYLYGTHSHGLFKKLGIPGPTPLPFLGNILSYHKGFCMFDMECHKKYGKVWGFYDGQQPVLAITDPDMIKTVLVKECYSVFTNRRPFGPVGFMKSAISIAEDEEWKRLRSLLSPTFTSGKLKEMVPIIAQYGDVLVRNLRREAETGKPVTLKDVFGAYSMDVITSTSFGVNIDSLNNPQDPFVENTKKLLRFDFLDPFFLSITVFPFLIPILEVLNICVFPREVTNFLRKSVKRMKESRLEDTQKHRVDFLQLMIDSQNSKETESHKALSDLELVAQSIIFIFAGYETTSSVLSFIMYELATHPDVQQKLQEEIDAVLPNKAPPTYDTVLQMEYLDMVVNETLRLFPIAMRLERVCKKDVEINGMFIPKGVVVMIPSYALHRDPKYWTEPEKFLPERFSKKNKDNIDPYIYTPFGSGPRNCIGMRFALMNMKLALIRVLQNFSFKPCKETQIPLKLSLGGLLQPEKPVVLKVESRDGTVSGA
Cytochrome P450 2C9 (Homo sapiens), sequence (P11712 whole entry, looked up): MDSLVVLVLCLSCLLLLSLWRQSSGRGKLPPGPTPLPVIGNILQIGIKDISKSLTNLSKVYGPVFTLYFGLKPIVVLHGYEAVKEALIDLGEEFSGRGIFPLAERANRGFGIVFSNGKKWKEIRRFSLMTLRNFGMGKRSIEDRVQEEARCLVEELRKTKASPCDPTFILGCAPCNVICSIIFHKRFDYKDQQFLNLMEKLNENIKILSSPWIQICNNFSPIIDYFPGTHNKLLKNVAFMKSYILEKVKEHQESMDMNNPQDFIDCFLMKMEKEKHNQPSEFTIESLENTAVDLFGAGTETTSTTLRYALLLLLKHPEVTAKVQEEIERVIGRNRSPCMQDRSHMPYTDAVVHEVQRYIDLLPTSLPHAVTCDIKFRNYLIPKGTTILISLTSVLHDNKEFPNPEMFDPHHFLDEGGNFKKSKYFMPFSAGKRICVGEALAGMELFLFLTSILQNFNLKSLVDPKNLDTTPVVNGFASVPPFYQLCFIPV

In the case of `Cc1cccc(N(C)C(=S)Oc2ccc3c(c2)CCC3)c1`, the Potency entry in assay [1] and in assay [4] was “inactive” in each case. The Potency in assay [2] is 1.74 µM (active); in assay [3], 10.2 µM (active).

As for `CN(C(=O)CN(CCO)CC(=O)N(C)C(C)(C)Cc1ccccc1)C(C)(C)Cc1ccccc1`, the Potency in assay [1] is 4.36 µM (active); in assay [5], 30.9 µM (active). Moreover, the Potency result in assay [3] and in assay [6] was “inactive” throughout.

For `C[C@H]1c2cccc(O)c2C(O)=C2C(=O)[C@]3(O)C(O)=C(C(N)=O)C(=O)[C@@H](N(C)C)[C@@H]3[C@@H](O)[C@@H]21`, the Potency result in assay [1], in assay [2], in assay [3], in assay [6] and in assay [4] was “inactive” throughout.

Regarding `CC(C)=CCC1C(=O)N(c2ccccc2)N(c2ccccc2)C1=O`, the Potency result in assay [1] and in assay [6] was “inactive” each time. The Potency in assay [2] was 27.5 µM (active).

Regarding `CCOC(=O)c1ccc(O)c(O)c1`, the Potency result in assay [1], in assay [2], in assay [6] and in assay [4] was “inactive” in each case. In addition, the Potency in assay [3] was 27.5 µM (active).

Consider `O=C1NCCN1CCO`, for which the Potency entry in assay [1], in assay [2], in assay [3], in assay [6] and in assay [4] was “inactive” throughout.

As for `CS(=O)(=O)c1ccc(-c2cn3ccccc3n2)cc1`, the Potency was 27.5 µM (active) in assay [1], 24.5 µM (active) in assay [2] and 0.456 µM (active) in assay [3]. For the same compound, the Potency result in assay [4] was “inactive”.

As for `O=C1c2ccccc2C(=O)N1CCc1noc(-c2ccc(CN3CCCCCC3)s2)n1`, the Potency in assay [1] is 8.19 µM (active); in assay [2] it was 8.19 µM (active); in assay [6], 20.1 µM (active); in assay [4] it was 0.231 µM (active).

Regarding `c1ccc2sc(SN(C3CCCCC3)C3CCCCC3)nc2c1`, the Potency was 1.25 µM (active) in assay [1] and 7.87 µM (active) in assay [2]. Moreover, the Potency result in assay [6] was “inactive”.

For `O=C(/C=C/c1ccc(O)c(O)c1)O[C@@H]1C[C@@](OC(=O)/C=C/c2ccc(O)c(O)c2)(C(=O)O)C[C@@H](O)[C@@H]1O`, the Potency entry in assay [1], in assay [6] and in assay [4] was “inactive” in each case. The Potency in assay [2] is 12.3 µM (active); in assay [3], 27.5 µM (active).

For the compound `N#[N+]c1ccc2c(S(=O)(=O)[O-])cccc2c1O`, the Potency in assay [1] is 31.7 µM (active); in assay [2] it was 20 µM (active). In addition, in assay [6], the Potency result is “inactive”.

Consider `CC1=C(Br)C(=O)C(Br)=C/C1=C(/c1ccccc1S(=O)(=O)O)c1cc(Br)c(O)c(Br)c1C`, for which the Potency in assay [1] was 21.6 µM (active); in assay [2], 27.2 µM (active); in assay [3], 19.2 µM (active); in assay [4], 24.2 µM (active). Besides, the Potency result in assay [6] is “inactive”.

Consider `C=C1c2cccc(O)c2C(O)=C2C(=O)[C@]3(O)C(O)=C(C(N)=O)C(=O)[C@@H](N(C)C)[C@@H]3[C@@H](O)[C@H]12`, for which the Potency result in assay [1], in assay [2], in assay [3], in assay [6] and in assay [4] was “inactive” in each case.

`CCCCCC#CC(=O)OC`: the Potency entry in assay [1], in assay [2], in assay [3], in assay [6] and in assay [4] was “inactive” each time.

On to `COC(=O)c1nc(Cl)c(Cl)nc1N`, for which the Potency entry in assay [1], in assay [2] and in assay [4] was “inactive” in each case. Moreover, in assay [3], the Potency was 4.36 µM (active).

As to `CN1C(=O)OC(C)(C)C1=O`, the Potency entry in assay [1], in assay [2], in assay [6] and in assay [4] was “inactive” each time.

Regarding `Cc1ccc(C(C)(C)O)cc1`, the Potency entry in assay [1], in assay [2] and in assay [4] was “inactive” each time.

Turning to `CCCCCCC(C)(C)C(=O)O`, the Potency entry in assay [1] and in assay [4] was “inactive” throughout. Besides, in assay [2], the Potency was 71 µM (active).

For the compound `COc1cc(C(=O)NCCCCCC(=O)O)cc(OC)c1OC`, the Potency result in assay [1], in assay [2], in assay [3], in assay [6] and in assay [4] was “inactive” throughout.

Take `CC(C)=CC(=O)C=C(C)C`: the Potency entry in assay [1], in assay [6] and in assay [4] was “inactive” in each case. Moreover, the Potency in assay [2] is 39.7 µM (active); in assay [3], 28.1 µM (active).

Consider `O=C1C(=O)c2ccccc2C(O)=C1C1CCC(c2ccc(Cl)cc2)CC1` (centres undefined), for which the Potency entry in assay [1], in assay [2], in assay [3], in assay [6] and in assay [4] was “inactive” each time.

Regarding `O=C(O)c1ccc(OCCCOc2ccc(C(=O)O)cc2)cc1`, the Potency in assay [1] was 8.71 µM (active). The Potency entry in assay [2], in assay [3] and in assay [4] was “inactive” each time.

`c1ccc(C[n+]2cccc3ccccc32)cc1`: the Potency is 3.17 µM (active) in assay [1] and 39.9 µM (active) in assay [2]. Moreover, the Potency result in assay [6] and in assay [4] was “inactive” each time.

For `O=C1c2ccccc2C(=O)C1(O)O`, the Potency in assay [1] was 35.8 µM (active); in assay [2], 71.4 µM (active). The Potency result in assay [6] and in assay [4] was “inactive” throughout.

Turning to `CC1=C(CC=O)C(C)(C)CCC1`, the Potency result in assay [1], in assay [2], in assay [3] and in assay [6] was “inactive” throughout. Further, the Potency in assay [4] is 31.7 µM (active).

As to `O=C(CCCN1CC=C(n2c(=O)[nH]c3ccccc32)CC1)c1ccc(F)cc1`, the Potency in assay [1] is 2.45 µM (active). For the same compound, the Potency result in assay [2], in assay [3] and in assay [4] was “inactive” each time.

`Brc1cc(Br)c(Oc2cc(Br)c(Br)cc2Br)cc1Br`: the Potency entry in assay [1], in assay [3] and in assay [4] was “inactive” throughout. Further, the Potency in assay [2] is 13.8 µM (active).

In the case of `CCCCCCCC/C=C\CCCCCCCCO`, the Potency entry in assay [1], in assay [2] and in assay [4] was “inactive” each time. The Potency in assay [3] was 28.2 µM (active).

On to `C1COC1`, for which the Potency entry in assay [1], in assay [2], in assay [3], in assay [6] and in assay [4] was “inactive” in each case.

Consider `Cc1ccc(OC(=O)c2ccccc2O)cc1`, for which the Potency result in assay [1], in assay [2] and in assay [4] was “inactive” in each case. For the same compound, the Potency in assay [3] is 35.6 µM (active).

Turning to `CN(C)CCC=C1c2ccccc2C=Cc2ccccc21`, the Potency in assay [1] was 6.17 µM (active). In addition, the Potency entry in assay [2], in assay [3] and in assay [4] was “inactive” throughout.

Consider `CCCCN(CCCC)C(C(N)=O)c1ccc(OC)cc1` (centres undefined), for which the Potency in assay [1] was 0.977 µM (active); in assay [2], 15.5 µM (active). In assay [6], the Potency result was “inactive”.

The record behind these values is PubChem BioAssay (Tox21).
